The source of these data is the supplement of paper PMC4894684.

Structures can show the parent of a compound that is named as a salt. ± gives the standard deviation of the averaged measurements.

In this experiment the test system is Toxoplasma gondii RH (in HFF). As to the kind of experiment: parasite growth relative to the screen mean (all compounds = 100%); higher = less inhibition of parasite growth. Conditions: 5 µM; 72 h; oxygen 21 %. The essentials: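 Library compounds, held as 10 mM DMSO stocks, were pinned to 5 µM final onto confluent human foreskin fibroblasts in 96-well plates. The cells were infected within 2 h with RH β-Gal–GFP Toxoplasma (MOI 1:5), grown 72 h at 21% O2, and assayed for parasite number by CPRG β-Gal using in-plate standard curves. Growth is reported relative to the screen mean, in which all compounds = 100%, averaged over two screens, and CellTiter-Blue checked uninfected host-cell viability.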
Molecule `Nc1nc(Cl)nc2c1ncn2[C@@H]1O[C@H](CO)[C@@H](O)[C@@H]1F` [Clofarabine] came in with a parasite growth of 67.9 ± 2.8%.

Molecule `CC(C)NC[C@H](O)COc1ccc(CC(N)=O)cc1` [S-(-)-Atenolol] displayed a parasite growth of 149 ± 12%.

With `Cn1ccc2cc(NC(=O)Nc3cccnc3)ccc21`, the parasite growth was 129 ± 6.5%. The figure for `CC(C)(C(=O)O)c1ccc(C(O)CCCN2CCC(C(O)(c3ccccc3)c3ccccc3)CC2)cc1` (stereo not drawn) [Fexofenadine hydrochloride] is 122 ± 26%; for `CCCCCCCCCCCC1=C(O)C(=O)C=C(O)C1=O` [Embelin] it is 122 ± 4.3%; for `CN/C(=N\CCSCc1nc[nH]c1C)NC#N` [Cimetidine] it is 118 ± 10%. The figure for `CCCCCCN(CCCCCC)C(=O)Cc1c(-c2ccc(Cl)cc2)[nH]c2ccc(Cl)cc12` is 175 ± 22%; for `O=[N+]([O-])c1cc2nc(O)c(O)nc2cc1[N+](=O)[O-]` it is 91.7 ± 27%. As for `COC(=O)[C@H]1[C@H]2C[C@@H]3c4[nH]c5cc(OC)ccc5c4CCN3C[C@H]2C[C@@H](OC(=O)c2cc(OC)c(OC)c(OC)c2)[C@@H]1OC` [Reserpine], the parasite growth is 78.4 ± 47%. `Oc1cc(O)cc(/C=C/c2ccc(O)c(O)c2)c1` [Piceatannol] had a parasite growth of 145 ± 42%. In turn, `CCOC(=O)c1cnc2c(cnn2CC)c1NN=C(C)C` [Etazolate hydrochloride] had a parasite growth of 127 ± 21%. The figure for `CCCC[C@@H](C=O)NC(=O)[C@H](CC(C)C)NC(=O)OCc1ccccc1` [Calpeptin] is 19.9 ± 4.8%. `CN/C(=N\c1ccc(C2=NNC(=O)CC2C)cc1)NC#N` (stereo not drawn) [Siguazodan] showed a parasite growth of 130 ± 23%. `C[C@](N)(Cc1ccc(O)c(O)c1)C(=O)O` [L-(-)- α-Methyldopa] displayed a parasite growth of 146 ± 39%. The figure for `C=CCn1c(=O)n([C@@H]2O[C@H](CO)[C@@H](O)[C@H]2O)c2nc(N)[nH]c(=O)c21` is 116 ± 8.2%; for `N#CC(=C(/N)Sc1ccccc1N)/C(C#N)=C(/N)Sc1ccccc1N` it is 197 ± 14%. The figure for `Oc1c2ccccc2c2c3c(cccc13)N=N2` is 7.23 ± 4.4%; for `Nc1nnc(Sc2ncc([N+](=O)[O-])s2)s1` it is 116 ± 26%; for `COc1cccc(-c2cc(=O)c3ccccc3o2)c1N` it is 93.9 ± 37%. The figure for `O=C(NCCCN1CCC2(CC1)OCc1ccccc12)[C@H]1CCCN1Cc1ccccc1` is 136.9 ± 0.99%; for `Cc1cc(Cn2cnc3c2CC(C(=O)O)N(C(=O)C(c2ccccc2)c2ccccc2)C3)ccc1N(C)C` (stereo not drawn) it is 130 ± 23%. Turning to `COc1ccc(-c2nc(-c3ccc(-c4cccc(Cl)c4)o3)[nH]c2-c2ccc(OC)cc2)cc1` [Neurodazine], the parasite growth worked out at 120 ± 28%.

`NC(=O)N/N=C/c1ccc(Oc2ccc(F)cc2)cc1` registered a parasite growth of 145 ± 19%. In turn, `c1ccc(-c2n[nH]c3c2oc2ccccc23)cc1` showed a parasite growth of 103 ± 32%. `O=C(O)c1ccc(C=C2SC(=S)N(c3cccc(C(F)(F)F)c3)C2=O)cc1`: the parasite growth was determined as 109 ± 36%. The figure for `CCCCCCN(CCCCCC)C(=O)Cc1c(-c2ccc(F)cc2)[nH]c2ccccc12` is 151 ± 28%; for `Cc1ccc(/C=N/NC(=O)c2ccccc2Oc2ccccc2)o1` it is 72.7 ± 4.9%. The figure for `Cc1nnc(-c2ccc3occ(-c4ccc([S+](C)[O-])cc4)c3c2)o1` (stereo not drawn) is 83.7 ± 4.5%; for `CCOC(=O)C1=C(C)NC(C)=C(C(=O)OC)C1c1cccc([N+](=O)[O-])c1` (stereo not drawn) [Nitrendipine] it is 118 ± 5.5%; for `CN1CCC(=C2c3ccccc3CC(=O)c3sccc32)CC1` [Ketotifen fumarate] it is 54.3 ± 14%. Take `COc1ccc2[nH]c(-c3ccccc3)c(CCNC(C)=O)c2c1` [2-Phenylmelatonin]: the parasite growth turned out to be 149 ± 20%. In turn, `COc1ccccc1N1CCN(CC(O)COc2cccc3ccccc23)CC1` (stereo not drawn) [Naftopidil hydrochloride] yielded a parasite growth of 118.7 ± 0.3%. Regarding `C/C=C1\C(=O)C[C@H]2[C@@H]3CCC4=CC(=O)CC[C@]4(C)[C@H]3CC[C@]12C` [Guggulsterone], the parasite growth worked out at 90.6 ± 26%. On to `CC(NC(=O)c1ccccc1/N=C/c1c(O)ccc2ccccc12)c1ccccc1` (stereo not drawn) [Sirtinol], for which the parasite growth amounted to 97.5 ± 34%. The figure for `Cc1cc(C(=O)O)sc1C(N)C(=O)O` (stereo not drawn) is 126 ± 5.2%; for `CCN(CC)CCOC(=O)c1cc(Cl)c(N)cc1OC` [SDZ 205-557 hydrochloride] it is 105 ± 6.7%.

As for `Cn1cc(/C=C2\C(=O)Nc3cccnc32)c2ccccc21`, the parasite growth came out at 131 ± 5.3%.

`CNCCC(Oc1ccc(C(F)(F)F)cc1)c1ccccc1` (stereo not drawn) [Fluoxetine hydrochloride] displayed a parasite growth of 20.9 ± 8.2%.
